Screening data deposited in PubChem by several laboratories.
ABCB6 inh MLPCN: human ABCB6 transporter inhibition; K562-ABCB6 porphyrin accumulation, flow cytometry, 1 h; hits give low values; fluorescence ratio to DMSO, % at 10 µM; 0.19% of 360,000 active;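 active means fluorescence ratio to DMSO below 75%, the collection mean minus 3 SD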;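 further: signal is porphyrin accumulated inside mitochondria; lower ratio means ABCB6 inhibition with less porphyrin fluorescence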
ANO1 block: inhibitors of mouse TMEM16A calcium-activated chloride channel. HEK293 TMEM16A/YFP iodide influx fluorescence, ionomycin. normalized B-score (activity score, 25-100; higher = stronger inhibition) at 10 µM. 1.2% of 310,000 active. AID 588511;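 active means ratio plate-corrected score three or more library SD toward inhibition, starting fluorescence score within five deviations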;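 further: score derived from kinetic fluorescence span divided by baseline fluorescence per well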
hiPSC survival: enhancers of human iPSC single-cell survival; hiPSC single-cell survival, ATPlite luminescence; 100% = ROCK inhibitor wells, 0% = DMSO; survival enhancement, % at 20 µM; 0.044% of 360,000 active; in the data active means survival enhancement above about 18%;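 further: cells exposed to compounds for 16 hours before the ATP read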
ANO1 activ: activators or potentiators of mouse TMEM16A chloride channel; HEK293 TMEM16A/YFP-H148Q/I152L, iodide quench fluorescence; hits give low values; 0.3% of 340,000 active; Q8BHY3; B-score at 10 µM;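 active means fluorescence-ratio B-score plate-corrected deviation score at least 3 library SD below zero, with starting fluorescence score within 5 deviations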;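 further: channel opened by trigger with iodide after compound preincubation; score built on the fluorescence ratio of max minus min over baseline; more negative score means more quench and so TMEM16A activation or potentiation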
DAGLB inh: diacylglycerol lipase beta (human) inhibition | Q8NCG7 | HEK293T DAGLB membrane lysate, EnzChek fluorogenic substrate | inhibition, % at 5.17 µM | 0.059% of 340,000 active; in the data active means inhibition above about 34%
Target sequence (Q8NCG7 whole entry, looked up): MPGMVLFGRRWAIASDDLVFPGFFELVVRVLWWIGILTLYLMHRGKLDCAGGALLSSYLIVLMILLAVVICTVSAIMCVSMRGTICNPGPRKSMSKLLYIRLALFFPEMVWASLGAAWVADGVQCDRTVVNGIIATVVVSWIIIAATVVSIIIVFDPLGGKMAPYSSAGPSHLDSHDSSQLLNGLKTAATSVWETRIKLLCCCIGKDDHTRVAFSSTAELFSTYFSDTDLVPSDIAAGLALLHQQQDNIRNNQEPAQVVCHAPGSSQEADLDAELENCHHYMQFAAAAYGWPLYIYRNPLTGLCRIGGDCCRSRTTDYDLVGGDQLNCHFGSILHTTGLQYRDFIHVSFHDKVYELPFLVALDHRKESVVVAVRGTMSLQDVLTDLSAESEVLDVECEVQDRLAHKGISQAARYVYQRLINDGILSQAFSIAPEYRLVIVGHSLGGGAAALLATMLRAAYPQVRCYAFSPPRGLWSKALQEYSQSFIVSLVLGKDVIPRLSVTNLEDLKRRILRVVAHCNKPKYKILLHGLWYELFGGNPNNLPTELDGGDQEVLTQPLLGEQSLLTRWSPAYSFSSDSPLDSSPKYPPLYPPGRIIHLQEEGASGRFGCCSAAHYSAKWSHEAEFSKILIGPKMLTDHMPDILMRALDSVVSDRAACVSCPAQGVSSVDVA
TMEM16A reconf: reconfirmed blocker of mouse TMEM16A calcium-activated chloride channel | shares compounds with ANO1 block | HEK293 TMEM16A/YFP-H148Q, iodide quench fluorescence; ionomycin added to raise cell calcium | inhibition, % at 10 µM | 39% of 2,300 active | AID 652189;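 active means mean duplicate percent inhibition, scaled so buffer wells are 0 and the reference blocker 100, over three buffer SD above buffer mean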
HEK293 Ca mobil: alters calcium mobilization in TMEM16A HEK293 cells, counter-screen; shares compounds with ANO1 block; TMEM16A/YFP HEK293, Fluo4 calcium mobilization; calcium response (% of ionomycin), % at 10 µM; 2% of 2,300 active; AID 652231;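 active means duplicate-averaged calcium signal over 20% of the ionomycin maximum, relative to buffer baseline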;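 further: each well's signal is peak minus trough fluorescence divided by its pre-addition baseline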
Parental YFP cnt: parental YFP-HEK293 iodide quench counter-screen activity | shares compounds with ANO1 block | ionomycin | 2,300 tested, under 10 active | YFP ratio F(max-min)/F0 at 10 µM;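 active means yellow fluorescent protein signal ratio exceeding the buffer control mean by over 5 SD of those controls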;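 further: ratio is mean of duplicate wells from kinetic YFP trace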
ClC-1 inh: rat ClC-1 inhibition, TMEM16A specificity screen; 2,300 tested, under 10 active; CHO ClC-1-YFP, iodide influx fluorescence quench; iodide control reads 0, buffer control 100; ratio percent, % at 10 µM; shares compounds with ANO1 block;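 active means duplicate-mean ratio percent above the mean of iodide-only control wells, which defines zero, plus 5 of their SD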;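 further: higher percent means stronger block of ClC-1 iodide influx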
Of the large screens only hits and unclear results are named; the others gave an inactive call (follow-up assays come after a bar, where shown). Shown are actives, neighbours in structure and some others; about 1.5% of the full set was active somewhere.

CC(Oc1nc2c(c(=O)n(C)c(=O)n2C)n1C)C1CCCCC1 (stereo unspecified)	none (no result: ANO1 block)
OC(c1ccccc1)c1nc(-c2csc3ccccc23)cs1 (stereo unspecified)	none (no result: ANO1 block, ANO1 activ, DAGLB inh)
CC[C@H]1C=C[C@@H](C(C(=O)OC)C(=O)OC)CN1C(C)=O	none (no result: ANO1 block, ANO1 activ)
Cc1ccc(C(=O)O/N=C2\CC3CCC2(C)C3(C)C)cc1 (stereo unspecified)	ANO1 block 25 | TMEM16A reconf inactive | HEK293 Ca mobil inactive | Parental YFP cnt inactive | ClC-1 inh inactive
O=C(COC(=O)C1CCC1)Nc1ccccc1Sc1ccccc1	none
CCOc1ccccc1NC(=S)NCCc1ccc(F)cc1	none
O=C(CSc1nc2ccc([N+](=O)[O-])cc2[nH]1)NC1CCCCC1	ANO1 block 25 | TMEM16A reconf inactive | HEK293 Ca mobil inactive | Parental YFP cnt inactive | ClC-1 inh inactive
CC(/C=C1\SC(=S)N(C(C(=O)O)c2ccccc2)C1=O)=C\c1ccccc1 (stereo unspecified)	ANO1 block 100 | TMEM16A reconf 72% | HEK293 Ca mobil inactive | Parental YFP cnt inactive | ClC-1 inh inactive
Cn1c(=O)c2c(nc(N3CCCCCC3)n2Cc2cccc3ccccc23)n(C)c1=O	ANO1 block 100 | TMEM16A reconf inactive | HEK293 Ca mobil inactive | Parental YFP cnt inactive | ClC-1 inh inactive
CCC(C(=O)OCC(=O)Nc1ccc(Cl)c(S(=O)(=O)N(C)C)c1)c1ccccc1 (stereo unspecified)	ANO1 block 25 | TMEM16A reconf 20% | HEK293 Ca mobil inactive | Parental YFP cnt inactive | ClC-1 inh inactive
O=S(=O)(Nc1nc2ccccc2s1)c1ccc(Br)s1	ANO1 block 100 | TMEM16A reconf 24% | HEK293 Ca mobil inactive | Parental YFP cnt inactive | ClC-1 inh inactive
O=C(CSc1cccc[n+]1[O-])NC1CCCCC1	none (no result: ANO1 block)
CCN(C(=O)CSc1nnc(COc2ccccc2F)n1N)c1c(N)n(Cc2ccccc2)c(=O)[nH]c1=O	none (no result: ANO1 block)
Cc1cccc(OCc2nnc(SCC(=O)N3CCN(c4ccccc4)CC3)o2)c1C	ANO1 block 100 | TMEM16A reconf inactive | HEK293 Ca mobil inactive | Parental YFP cnt inactive | ClC-1 inh inactive
CN1CCCC1CCNc1ccc2sc3ccccc3c(=O)c2c1 (stereo unspecified)	none | TMEM16A reconf inactive | HEK293 Ca mobil inactive | Parental YFP cnt inactive | ClC-1 inh inactive
O=C(Nc1ccc(F)c(F)c1)c1ccc(-n2cncn2)c([N+](=O)[O-])c1	none (no result: ANO1 block)
CCc1ccc(Nc2n[n+](-c3ccccc3)c(-c3ccc(OC)c(Br)c3)s2)cc1	none
CCOC(=O)c1cn(Cc2ccccc2)c(C(=O)OC(C)(C)C)c1O	ANO1 block 100 | TMEM16A reconf 32% | HEK293 Ca mobil inactive | Parental YFP cnt inactive | ClC-1 inh inactive
CN1C(=O)c2ccccc2NC(=O)[C@]12O[C@@H]2c1cccc(O)c1	none | TMEM16A reconf inactive | HEK293 Ca mobil inactive | Parental YFP cnt inactive | ClC-1 inh inactive
CCc1c(C)nc2ncnn2c1NCCc1ccc(OC)cc1	ANO1 block 25 | TMEM16A reconf inactive | HEK293 Ca mobil inactive | Parental YFP cnt inactive | ClC-1 inh inactive
CCCCn1c(N)c(N(CCOC)C(=O)c2cccc(S(=O)(=O)N(CC)c3ccccc3)c2)c(=O)[nH]c1=O	none
COc1ccc(CC(=O)OCC(=O)NC2CC2)cc1	none (no result: ANO1 block)
O=C(CCNC(=O)c1ccc(Cl)cc1)Nc1cc(C(F)(F)F)ccc1N1CCOCC1	none (no result: ANO1 block, ANO1 activ)
Cc1noc(C)c1COC(=O)c1cccc(S(=O)(=O)N2c3ccccc3CC2C)c1 (stereo unspecified)	ANO1 block 100 | TMEM16A reconf 25% | HEK293 Ca mobil inactive | Parental YFP cnt inactive | ClC-1 inh inactive
COc1cc(C(C)=O)ccc1OCC(O)CN1CCN(c2cc(C)cc(C)c2)CC1 (stereo unspecified)	none
CCN(CC)S(=O)(=O)c1cc(C(=O)Nc2cccnc2)ccc1Cl	none
Cc1ccc(NS(=O)(=O)c2ccc(OCC(=O)Nc3cccc([N+](=O)[O-])c3)c(C)c2)cc1	ANO1 block 25 | TMEM16A reconf inactive | HEK293 Ca mobil inactive | Parental YFP cnt inactive | ClC-1 inh inactive
Cc1oc2c(c(C)cc3oc(=O)c(CC(=O)NCCCO)c(C)c32)c1C	none | TMEM16A reconf inactive | HEK293 Ca mobil inactive | Parental YFP cnt inactive | ClC-1 inh inactive
CCOc1ccc(S(=O)(=O)N2CCCCC2)c2ccccc12	ANO1 block 25 | TMEM16A reconf inactive | HEK293 Ca mobil inactive | Parental YFP cnt inactive | ClC-1 inh inactive
Cc1ccc(S(=O)(=O)N2[C@@H](c3ccc(F)cc3)C(C(=O)O)=CC[C@H]2c2ccc(Cl)cc2)cc1	ANO1 block 25 | TMEM16A reconf inactive | HEK293 Ca mobil inactive | Parental YFP cnt inactive | ClC-1 inh inactive
CCc1cc(C(=O)COc2ccc(F)cc2)c(O)cc1O	ANO1 block 100 | TMEM16A reconf 20.5% | HEK293 Ca mobil inactive | Parental YFP cnt inactive | ClC-1 inh inactive
CCCCOC(=O)Nc1nnc(COc2ccccc2)s1	ANO1 block 25 | TMEM16A reconf inactive | HEK293 Ca mobil inactive | Parental YFP cnt inactive | ClC-1 inh inactive
Cc1cccc(NC(=O)CSc2nnc(CSc3nc(C)cc(C)n3)o2)c1	none
CC(C)(CNC(=O)c1ccc([N+](=O)[O-])c(Cl)c1)CNC(=O)c1ccc([N+](=O)[O-])c(Cl)c1	ANO1 block 100 | TMEM16A reconf inactive | HEK293 Ca mobil inactive | Parental YFP cnt inactive | ClC-1 inh inactive
CCCCCN(C(=O)CCC(=O)OCc1ccccc1C)c1c(N)n(CCCC)c(=O)[nH]c1=O	none
Clc1nc(-c2cccnc2)nc2scc(-c3ccccc3)c12	none
O=c1[nH]c2ccccc2n1CCCSCCCn1c(=O)[nH]c2ccccc21	ANO1 block 100 | TMEM16A reconf 38% | HEK293 Ca mobil inactive | Parental YFP cnt inactive | ClC-1 inh inactive
C=Cc1ccc(Cn2c(C)c(C(=O)NCc3cccc([N+](=O)[O-])c3)sc2=O)cc1	none (no result: ANO1 block, ANO1 activ, DAGLB inh)
COCC(=O)N1CCC(Oc2ccc(C(=O)N3C[C@@H](C)O[C@@H](C)C3)cc2)CC1	none
Cc1ccccc1CC(=O)Nc1cccc(S(=O)(=O)N2CCCC2)c1	none (no result: ANO1 block)
Cc1ccc2nc(SCC(=O)NC3CC3)[nH]c2c1	none
COc1cc(OC)c(NC(=S)Nc2cc(Cl)cc(Cl)c2)cc1Cl	ANO1 block 100 | TMEM16A reconf 18% | HEK293 Ca mobil inactive | Parental YFP cnt inactive | ClC-1 inh inactive
